Molecules are shown by their SMILES. Several values for one entry are separate records, joined by “and”; a condition that tells them apart may be missing. Identical values can stand only once. Unmarked numbers belong to inactive results. Records with an inconclusive call do not appear. Activity calls are given as the source filed them. Unless noted, calls come from the whole dose curve; as a rule, active = well fitted curve in the direction sought with a large enough effect in the repeat runs; inconclusive = weak or mixed curves; inactive = no such curve, though single readings can be large; an effect the other way counts as inactive or inconclusive.

A short description of assay [1]: qHTS assay to identify small molecule agonists of the estrogen receptor alpha (ER-alpha) signaling pathway in the presence of an antagonist - cell viability counter screen (AID 1259386).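 Note: series mostly up to about 92 µM; cells exposed to compounds for 22 h at 37 °C before the viability read; nearly all actives have a fitted effect of over 30% in size.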 The method in brief: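 In this counter screen, compound effects on VM7Luc4E2 viability were tested in the presence of the antagonist ICI-182,780 at 10.0nM final. Compounds were dosed at 15 concentrations, exposure lasted 22hr, and the CellTiter-Fluor signal was read.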

Assay [2] has as its target Progesterone receptor (Homo sapiens) (UniProt P06401). The assay can be described thus: qHTS assay to identify small molecule agonists of the progesterone receptor (PR) signaling pathway (AID 1346784; calls by dose curve; note: nearly all actives have a fitted effect of over 30% in size). The method in brief:
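Compounds were tested for PR agonism in HEK 293T cells bearing a beta-lactamase gene under UAS control. Treatment lasted 16 hr at 37C; signal came from fluorescence of a FRET substrate.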

Assay [3] shares this target. Put plainly: qHTS assay to identify small molecule antagonists of the progesterone receptor (PR) signaling pathway (AID 1346795; active = well fitted inhibition curve with a large enough effect in the signal ratio in the repeat runs, not every such curve was filed as active; the % refers to the signal ratio; note: potency is the fitted concentration of half-maximal effect). In outline:
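In HEK293T cells bearing the PR-UAS-bla reporter, compound effects on promegestone-driven (1 nM) beta-lactamase expression are assessed after 16 hr using a fluorescent FRET substrate incubated 2 hr at room temperature.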

The nature of assay [4]: qHTS assay to identify small molecule antagonists of the progesterone receptor (PR) signaling pathway - cell viability counter screen (AID 1346798). Note: series mostly up to about 92 µM; nearly all actives have a fitted effect of over 50% in size. The method in brief: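 Following a 4 hr attachment, PR-UAS-bla HEK293T cells in charcoal-stripped FBS medium were exposed to compounds with R5020 for 16 hr; CellTiter-Glo was added and luminescence read after 30 min at room temperature.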

The nature of assay [5]: qHTS assay to identify small molecule antagonists of the TGF-beta/Smad signaling pathway - cell viability counter screen (AID 1346824). Note: nearly all actives have a fitted effect of over 50% in size. In outline:
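Cytotoxicity counter-screen run in the same wells as the beta-lactamase Smad reporter read: CellTiter-Glo luminescence after 30 min at room temperature. HEK 293T SBE-bla cells had 5 hr compound exposure at 37 C with TGF-beta1 (0.25 ng/mL stock).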

A short description of assay [6]: qHTS assay to identify small molecule agonists of the TGF-beta/Smad signaling pathway - cell viability counter screen (AID 1346829). Note: top concentration of the series differs between compounds; nearly all actives have a fitted effect of over 45% in size. In outline:
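Tox21 qHTS format: SBE-bla HEK 293T cells treated with DMSO-dissolved compounds for 5 hr; CellTiter-Glo luminescence after 30 min at room temperature.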

Assay [7] concerns the target Thyrotropin-releasing hormone receptor (Homo sapiens) (UniProt P34981). Put plainly: qHTS assay to identify small molecule antagonists of the thyrotropin-releasing hormone receptor (TRHR) signaling pathway (AID 1346877; active = well fitted inhibition curve with a large enough effect in the repeat runs, not every such curve was filed as active; note: series mostly up to about 51 µM). The method in brief:
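Kinetic fluorescence (3 min, 1 s resolution) following stimulation with TRH at 1 nM final; HEK293 cells bearing human TRHR; 5 min compound preincubation at RT; concentration-response over 15 points, triplicates.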

Assay [8] can be described thus: Human pregnane X receptor (PXR) small molecule agonists, qHTS cell viability counter screen (AID 1346977). Note: nearly all actives have a fitted effect of over 50% in size. The method in brief: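 Tox21 qHTS format; PXR-Luc HepG2, 2,000/well, charcoal-stripped FBS 5%. Cpd exposure 24hr. Read: CellTiter-Fluor fluorescence, multiplexed with luciferase.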
Assay [9] can be described thus: Caspase-3/7 induction in HepG2 cells by small molecules, qHTS assay (AID 1346978). Note: nearly all actives have a fitted effect of over 15% in size. The method in brief:
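Caspase-3/7 induction was measured by Caspase-Glo 3/7 luminescence (30 min, room temperature) after a 17 hr compound exposure of wild-type HepG2 cells seeded at 2,000 per well and pre-incubated 5 hr.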

A short description of assay [10]: Caspase-3/7 induction in HepG2 cells by small molecules, qHTS cell viability counter screen (AID 1346981). Note: series mostly up to about 92 µM; nearly all actives have a fitted effect of over 30% in size. The method in brief:
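In this quantitative HTS counter screen, compounds delivered in DMSO were left on unmodified HepG2 cells for 16 hr at 37 C. Viability was then determined fluorometrically with CellTiter-Fluor, in parallel with caspase-3/7 induction in the same wells.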

Assay [11] deals with Nuclear receptor subfamily 1 group I member 2 (Homo sapiens) (UniProt O75469). Put plainly: Human pregnane X receptor (PXR) small molecule agonists, qHTS assay (AID 1346982). Note: nearly all actives have a fitted effect of over 35% in size. Note: potency is the fitted concentration of half-maximal effect. The method in brief:
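Reporter HepG2 cells expressing PXR-Luc are cultured in charcoal-stripped FBS (5%), treated with compounds for 24 hr at 37 C, and assayed by ONE-Glo luminescence after 30 min at room temperature.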

Assay [12] deals with Acetylcholinesterase (Homo sapiens) (UniProt P22303). The assay can be described thus: Acetylcholinesterase (AChE) small molecule antagonists: colormetric cell-based qHTS assay (AID 1347395; calls by dose curve; note: nearly all actives have a fitted effect of over 30% in size). In outline: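 AChE inhibition read colorimetrically via DTNB–thiocholine in SH-SY5Y cells. Compound 30 min, substrate 90 min, both 37 C.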
A short description of assay [13]: qHTS assay to identify small molecule agonists of the progesterone receptor (PR) signaling pathway - cell viability counter screen (AID 1346799; calls by dose curve; note: nearly all actives have a fitted effect of over 45% in size). The method in brief: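 Here, 3,000 PR-UAS-bla HEK293T cells per well were treated with compounds for 16 hr after a 6 hr preincubation at 37C and 5% CO2; cell viability is the CellTiter-Glo luminescence signal.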
Assay [14] is described as follows: qHTS assay to identify small molecule agonists of the TGF-beta/Smad signaling pathway (AID 1346859; active = well fitted activation curve with a large enough effect in the signal ratio in the repeat runs, not every such curve was filed as active; the % refers to the signal ratio; note: series mostly up to about 77 µM). In outline: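 Each well held 4,000 SBE-bla HEK 293T cells incubated overnight before compound addition; 5 hr later the cleavable FRET substrate went on for 2 hr at room temperature, and fluorescence was read at two emissions.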
For assay [15], the target named is Thyrotropin-releasing hormone receptor (Homo sapiens) (UniProt P34981). Put plainly: qHTS assay to identify small molecule agonists of the thyrotropin-releasing hormone receptor (TRHR) signaling pathway (AID 1346891; calls by dose curve; note: series mostly up to about 58 µM). The method in brief: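 Screening of agonists relied on calcium signalling in HEK293 cells expressing human TRHR: dye loading 2 h at 37 °C preceded compound addition and a 3-min fluorescence time course.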

Assay [16] can be described thus: Caspase-3/7 induction in CHO-K1 cells by small molecules, qHTS cell viability counter screen (AID 1346979). Note: nearly all actives have a fitted effect of over 35% in size. Note: potency is the fitted concentration of half-maximal effect. In outline:
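CellTiter-Fluor viability check, qHTS format: wild-type CHO-K1, 16hr compound treatment, 1hr reagent incubation, fluorescence read.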

The nature of assay [17]: Caspase-3/7 induction in CHO-K1 cells by small molecules, qHTS assay (AID 1346980). Note: nearly all actives have a fitted effect of over 15% in size. In outline: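 Luminescent Caspase-Glo 3/7 read (30min, room temperature) quantified apoptosis induction. Cells were wild-type CHO-K1, treated with compound for 17hr at 37 C and 5% CO2.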
Assay [18] concerns the target Nuclear receptor subfamily 1 group I member 2 (Rattus norvegicus) (UniProt Q9R1A7). The assay can be described thus: Rat pregnane X receptor (rPXR) activation by small molecules, qHTS assay (AID 1346983). Note: nearly all actives have a fitted effect of over 20% in size. Conditions: rPXR luciferase reporter cells, One-Glo luminescence, 24 h; active compounds read high. The method in brief:
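Luminescent readout (One-Glo luciferase, 30 min room temperature) followed 24 hr compound treatment at 37 C of rPXR cells plated 2,000 per well and preincubated 5hr; qHTS format with compounds delivered in DMSO.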

The target of assay [19] is Nuclear receptor subfamily 1 group I member 2 (Homo sapiens) (UniProt O75469). The assay can be described thus: CYP3A4 induction through human pregnane X receptor (PXR) by small molecules, qHTS assay (AID 1346984). Note: nearly all actives have a fitted effect of over 40% in size. The method in brief: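 Induction measured in HepG2-based DPX-2 cells co-expressing human PXR and a CYP3A4 promoter-driven luciferase. After a 24-hour compound exposure, cells received CYP3A4 luciferin substrate at 3uM final for 3 hours, and light output was then recorded.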

For assay [20] the target is unchanged. Put plainly: Human pregnane X receptor (PXR) activation by small molecules, qHTS assay (AID 1346985). Note: nearly all actives have a fitted effect of over 40% in size. The method in brief:
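DPX-2 cells (HepG2 co-transfected with a PXR response element and a CYP3A4-promoter luciferase construct) were seeded at 2,000 per well, rested 5 hr at 37C, then exposed to DMSO-dissolved compounds for 24 hr. Activation was read as luciferase luminescence.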
% is set by controls: 0 for no effect and ±100 for the full control effect.

Acetylcholinesterase (Homo sapiens), sequence (P22303 whole entry, looked up): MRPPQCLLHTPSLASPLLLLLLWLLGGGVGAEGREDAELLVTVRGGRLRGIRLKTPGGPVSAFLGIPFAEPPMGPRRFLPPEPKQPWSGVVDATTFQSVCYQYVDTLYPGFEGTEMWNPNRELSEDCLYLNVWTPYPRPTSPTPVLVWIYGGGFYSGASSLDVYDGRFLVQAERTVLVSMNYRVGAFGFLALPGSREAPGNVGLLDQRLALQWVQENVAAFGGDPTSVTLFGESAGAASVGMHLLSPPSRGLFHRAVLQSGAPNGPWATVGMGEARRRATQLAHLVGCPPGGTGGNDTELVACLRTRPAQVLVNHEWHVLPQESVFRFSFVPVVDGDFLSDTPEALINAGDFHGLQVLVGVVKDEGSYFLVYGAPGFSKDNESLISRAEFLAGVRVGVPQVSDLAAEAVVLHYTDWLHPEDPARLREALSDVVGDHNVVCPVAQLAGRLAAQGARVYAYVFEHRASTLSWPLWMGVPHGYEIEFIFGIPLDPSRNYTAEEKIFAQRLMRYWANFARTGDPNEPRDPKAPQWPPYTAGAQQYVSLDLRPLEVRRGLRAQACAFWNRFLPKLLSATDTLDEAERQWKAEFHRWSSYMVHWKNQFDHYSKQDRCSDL
Nuclear receptor subfamily 1 group I member 2 (Homo sapiens), sequence (O75469 whole entry, looked up): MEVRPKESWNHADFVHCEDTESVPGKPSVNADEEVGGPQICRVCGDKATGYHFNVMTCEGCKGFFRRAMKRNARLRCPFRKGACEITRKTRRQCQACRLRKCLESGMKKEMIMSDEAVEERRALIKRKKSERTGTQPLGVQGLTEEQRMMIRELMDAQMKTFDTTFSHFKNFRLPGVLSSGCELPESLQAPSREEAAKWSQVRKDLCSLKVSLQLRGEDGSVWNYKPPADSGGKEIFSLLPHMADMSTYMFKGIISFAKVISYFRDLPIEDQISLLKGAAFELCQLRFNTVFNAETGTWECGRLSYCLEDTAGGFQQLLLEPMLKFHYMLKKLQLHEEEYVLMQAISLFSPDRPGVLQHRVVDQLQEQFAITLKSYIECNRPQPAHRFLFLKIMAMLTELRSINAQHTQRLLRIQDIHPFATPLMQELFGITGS
Progesterone receptor (Homo sapiens), sequence (P06401 whole entry, looked up): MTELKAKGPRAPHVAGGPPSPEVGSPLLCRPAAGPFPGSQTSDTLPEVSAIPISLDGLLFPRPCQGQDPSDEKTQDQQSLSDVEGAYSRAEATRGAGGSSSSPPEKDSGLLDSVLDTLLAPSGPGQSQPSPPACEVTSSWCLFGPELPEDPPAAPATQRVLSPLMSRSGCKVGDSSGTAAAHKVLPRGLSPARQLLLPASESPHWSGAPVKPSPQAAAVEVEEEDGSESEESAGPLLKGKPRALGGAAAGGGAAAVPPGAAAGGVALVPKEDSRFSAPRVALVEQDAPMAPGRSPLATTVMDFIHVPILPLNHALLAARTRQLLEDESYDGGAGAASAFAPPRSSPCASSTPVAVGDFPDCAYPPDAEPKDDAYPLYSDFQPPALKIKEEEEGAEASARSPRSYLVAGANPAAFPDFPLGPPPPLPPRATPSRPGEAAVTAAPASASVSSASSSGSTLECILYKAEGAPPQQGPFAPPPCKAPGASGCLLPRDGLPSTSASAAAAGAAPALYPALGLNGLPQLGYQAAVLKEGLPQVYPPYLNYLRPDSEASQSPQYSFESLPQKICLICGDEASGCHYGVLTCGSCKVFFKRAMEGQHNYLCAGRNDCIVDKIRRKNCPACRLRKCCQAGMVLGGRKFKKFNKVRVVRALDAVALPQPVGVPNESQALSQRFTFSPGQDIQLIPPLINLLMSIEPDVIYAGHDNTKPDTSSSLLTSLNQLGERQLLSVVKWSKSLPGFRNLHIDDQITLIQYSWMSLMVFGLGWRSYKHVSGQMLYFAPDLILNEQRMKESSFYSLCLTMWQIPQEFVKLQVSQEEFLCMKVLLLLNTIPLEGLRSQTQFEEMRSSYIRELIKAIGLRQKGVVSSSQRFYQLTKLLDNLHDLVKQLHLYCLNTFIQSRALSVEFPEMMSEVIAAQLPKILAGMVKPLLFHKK
Thyrotropin-releasing hormone receptor (Homo sapiens), sequence (P34981 whole entry, looked up): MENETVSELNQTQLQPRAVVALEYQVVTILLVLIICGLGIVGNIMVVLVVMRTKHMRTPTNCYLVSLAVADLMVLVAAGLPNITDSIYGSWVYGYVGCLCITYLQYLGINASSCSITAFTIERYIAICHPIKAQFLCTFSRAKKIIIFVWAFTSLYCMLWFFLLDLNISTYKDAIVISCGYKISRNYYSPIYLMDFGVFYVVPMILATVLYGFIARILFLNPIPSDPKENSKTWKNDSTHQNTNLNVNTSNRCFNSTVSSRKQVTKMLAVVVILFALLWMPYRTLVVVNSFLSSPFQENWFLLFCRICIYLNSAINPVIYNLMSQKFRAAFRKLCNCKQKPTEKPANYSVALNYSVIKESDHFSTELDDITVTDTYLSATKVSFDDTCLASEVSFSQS
Nuclear receptor subfamily 1 group I member 2 (Rattus norvegicus), sequence (Q9R1A7 whole entry, looked up): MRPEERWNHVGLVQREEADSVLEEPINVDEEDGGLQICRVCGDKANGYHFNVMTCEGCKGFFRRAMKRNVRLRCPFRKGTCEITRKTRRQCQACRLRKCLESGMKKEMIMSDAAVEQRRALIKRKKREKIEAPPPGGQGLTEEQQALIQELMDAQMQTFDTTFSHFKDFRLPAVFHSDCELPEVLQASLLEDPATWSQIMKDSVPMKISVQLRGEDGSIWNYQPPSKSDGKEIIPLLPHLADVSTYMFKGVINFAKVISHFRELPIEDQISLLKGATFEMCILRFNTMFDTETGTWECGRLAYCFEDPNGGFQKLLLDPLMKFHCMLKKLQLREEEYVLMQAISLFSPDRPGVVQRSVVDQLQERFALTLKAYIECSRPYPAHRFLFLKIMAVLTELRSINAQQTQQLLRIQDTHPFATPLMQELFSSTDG

Regarding `CC(Cl)C(=O)O` (stereo not given), the Potency entry in assay [1], in [2], in assay [3], in assay [4], in assay [5] and in assay [6] was “inactive” in each case. In addition, the Potency entry in [7], in assay [8], in assay [9], in assay [10], in [11] and in [12] was “inactive” each time.

On to `CCCC1CCCCN1` (stereo not given), for which the Potency result in assay [1], in assay [2], in assay [3], in [13], in assay [5] and in assay [6] was “inactive” throughout. In addition, the Potency entry in assay [7], in assay [8], in assay [9], in assay [16], in [17] and in assay [10] was “inactive” in each case. For the same compound, the Potency result in [11], in [20] and in assay [12] was “inactive” in each case. The result in assay [14], in assay [15] and in [19] was inactive. The max activation in assay [18] was -2.95%.

For the compound `COC(=O)Cc1ccccc1`, the Potency entry in [1], in assay [2], in assay [3], in assay [4], in assay [5] and in assay [6] was “inactive” throughout. Besides, the Potency result in assay [8], in assay [9], in assay [16], in [10], in [11] and in [12] was “inactive” in each case. The compound was classed as inactive in assay [14].

`C=CCc1ccc(OC(=O)Cc2ccccc2)c(OC)c1`: the Potency result in assay [1], in [2], in [3], in assay [13], in assay [5] and in assay [6] was “inactive” throughout. In addition, the Potency entry in [7], in [8], in assay [9], in [16], in assay [17] and in assay [11] was “inactive” each time. In addition, the Potency entry in assay [12] was “inactive”. In assay [14], the compound was called inactive.

In the case of `C1CCNCC1`, the Potency entry in assay [1], in assay [2], in assay [3], in assay [4], in assay [6] and in [8] was “inactive” each time. The Potency result in assay [9], in [16], in [17], in assay [11] and in assay [12] was “inactive” throughout.

Regarding `C=CC(=O)OCC`, the Potency result in assay [1], in [2], in assay [3], in assay [13], in assay [6] and in assay [7] was “inactive” in each case. The Potency result in assay [8], in [9], in assay [10], in [11] and in assay [12] was “inactive” throughout. The call in [15] was inactive.

For the compound `CC(Oc1cccc(Cl)c1)C(=O)O` (stereo not given), the Potency result in [1], in [2], in [3], in assay [4], in assay [5] and in [6] was “inactive” throughout. The Potency result in [7], in assay [8], in assay [9], in [16], in assay [17] and in assay [11] was “inactive” throughout. Further, in [12], the Potency entry is “inactive”. The outcome in assay [14] and in assay [15] was inactive.

`OCC1CO1` (stereo not given): the Potency entry in assay [1], in [2], in [3], in [4], in assay [5] and in assay [8] was “inactive” each time. The Potency entry in assay [9], in assay [16], in [17], in assay [10], in [11] and in assay [12] was “inactive” each time.

With `CC(C)(C)OOC(C)(C)CCC(C)(C)OOC(C)(C)C`, the Potency entry in assay [1], in assay [2], in assay [3], in assay [4], in [5] and in assay [7] was “inactive” each time. Besides, the Potency result in [8], in assay [9], in assay [16], in assay [17], in assay [10] and in [11] was “inactive” throughout. Further, the Potency result in assay [12] was “inactive”. Also, the compound was classed as inactive in assay [15].

In the case of `CCCBr`, the Potency entry in assay [1], in assay [2], in assay [3], in assay [13], in [5] and in [6] was “inactive” throughout. Besides, the Potency entry in assay [7], in [8], in assay [9], in [10], in assay [11] and in assay [12] was “inactive” throughout. Also, the result in assay [14] and in [15] was inactive.

Regarding `O=P(OCC(Br)CBr)(OCC(Br)CBr)OCC(Br)CBr` (stereo not given), the Potency entry in [1], in [2], in assay [4], in [5], in assay [6] and in [7] was “inactive” in each case. For the same compound, the Potency entry in [9], in [17], in [10] and in assay [12] was “inactive” in each case. Moreover, the Potency in assay [3] was 5.8 µM (active); in [16], 69.5 µM (active); in assay [11], 55.2 µM (active) and 51.7 µM (active). In addition, the compound was classed as inactive in assay [14] and in assay [15].

Turning to `Clc1ccc2ccccc2c1`, the Potency result in [1], in [2], in [3], in [4], in [5] and in [7] was “inactive” each time. Besides, the Potency result in assay [8], in assay [9], in assay [16], in assay [17], in assay [10] and in [11] was “inactive” throughout. Moreover, in assay [12], the Potency result was “inactive”. The result in assay [14] and in [15] was inactive.

In the case of `CN[C@@H](C)[C@H](O)c1ccccc1`, the Potency result in assay [1], in [2], in [3], in [4], in [5] and in [6] was “inactive” in each case. Also, the Potency result in assay [7], in assay [8], in assay [9], in assay [16], in [17] and in [10] was “inactive” each time. Moreover, the Potency entry in [11], in [20] and in assay [12] was “inactive” throughout. The call in assay [14], in assay [15] and in [19] was inactive. Besides, the max activation in assay [18] was -0.788%.

As to `C[N+](C)(C)CC1CO1` (stereo not given), the Potency entry in assay [1], in [2], in assay [3], in [4], in assay [6] and in [7] was “inactive” throughout. In addition, the Potency result in [8], in [9], in assay [16], in [17], in assay [10] and in [11] was “inactive” in each case. Also, in [12], the Potency result is “inactive”. For the same compound, the outcome in assay [14] and in [15] was inactive.
